Outcome and Potency data for 30 molecules are collected here from PubChem BioAssay (NCATS).

Assay [1] can be described thus: qHTS for Inhibitors of Plasmodium falciparum (7G8) proliferation (AID 504316). A digest of the protocol: (§1)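 Parasite growth measured as SYBR Green DNA fluorescence (ex 485, em 535 nm) after overnight lysis following 72 h culture at 37 °C, 0.3% parasitemia, 2.5% hematocrit. Values normalized against DMSO and 0.29 uM artemisinin controls, with plate-stack correction.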

Assay [2] in a line: qHTS for Inhibitors of Plasmodium falciparum (HB3) proliferation (AID 504318). The gist of the method:
as §1
For orientation: Quantitative high-throughput screening tests each substance at several concentrations.

Assay [3] is described as follows: SW1088 Cancer Cell Toxicity qHTS against the NCATS CANVASS Library (AID 1347350). A digest of the protocol: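 Toxicity is measured over 72 h of compound exposure at 37 degrees C under 5% CO2. Each well holds 1000 cells, pre-incubated for 4 hours before dosing across an 11-point range. CellTiter-Glo luminescence gives viability.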
A short description of assay [4]: MCF7 Cancer Cell Toxicity qHTS against the NCATS CANVASS Library (AID 1347369). A digest of the protocol: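 MCF7 cells (500/well) were exposed 72 h at 37 °C to compounds in an 11-point series. Viability was read as ATP content by CellTiterGlo luminescence.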
Assay [5] can be described thus: qHTS for ATAD5 Antagonist screened against the NCATS CANVASS Library (AID 1347370). The gist of the method: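 Compounds (11-point) co-dosed with 10 µM 5-FUrd for 16 h at 37 °C onto HEK293T-ATAD5 luciferase reporter cells. Viability measured by CellTiter-Fluor fluorescence, then ATAD5 reporter signal by luminescence.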
Assay [6] is described as follows: qHTS for Hypoxia signaling pathway (HIF-1) agonists against the NCATS CANVASS Library (AID 1347375). A digest of the protocol: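 Beta-lactamase reporter under HRE control in ME-180 cells; compounds (11-point qHTS series) added after 5 hrs plating, then 17 hrs at 37C. FRET substrate read after 2 hr; same-well CellTiter-Glo luminescence gave viability and normalization.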

A short description of assay [7]: qHTS for activators of Nrf2/ARE signaling pathway screened against the NCATS CANVASS Library (AID 1347391). A digest of the protocol:
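Eleven-point qHTS, 16 h treatment of HepG2 cells carrying an ARE-driven beta-lactamase reporter; CCF4 ratio read (405 nm excitation, 460 and 530 nm emission), with CellTiter-Glo ATP luminescence for viability.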

The nature of assay [8]: qHTS for inhibitors of Wild type Zika virus screened against the NCATS CANVASS Library (AID 1347396). A digest of the protocol:
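Luminescent CellTiter Glo read-out of virus-induced cytotoxicity, 72 h post-infection, in Vero 766 cells. Compounds were tested at 11 concentrations; uninfected, vehicle-treated wells defined 100% inhibition.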

Assay [9] in a line: qHTS for inhibitors of Rabies Virus screened against the NCATS CANVASS Library (AID 1347402; calls by dose curve).
Assay [10] can be described thus: HEK-293 Cancer Cell Toxicity qHTS against the NCATS CANVASS Library (AID 1347355). The gist of the method:
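Toxicity was measured as CellTiter-Glo luminescence after 72 h exposure to an 11-point compound series. Compound was added to 1000 cells/well 4 h after seeding.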

Assay [11] can be described thus: G06 Cancer Cell Toxicity qHTS against the NCATS CANVASS Library (AID 1347368). A digest of the protocol:
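Viability measured by CellTiterGlo ATP luminescence after 72 hr at 37C, 5% CO2. Canine G06 glioma cells plated at 500/well. Compounds tested as 11-point qHTS titrations.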

The nature of assay [12]: A2780 Cisplatin Sensitive Ovarian Cancer Cell Toxicity qHTS against the NCATS CANVASS Library (AID 1347353). A digest of the protocol:
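Cisplatin-sensitive A2780 ovarian cells (750/well) received compound in 11 concentrations, and were incubated 72 h at 37 °C. ATP content was measured by ATPLite luminescence; bortezomib served as control.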

Assay [13] in a line: Stat Signaling Pathway (AID 446; active = well fitted curve in either direction with a large enough effect, not every such curve was filed as active). A digest of the protocol: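 FRET read-out (405 nm excitation, 460/530 nm emission) of a beta-lactamase reporter under a STAT-inducible element in ME-180 cervical carcinoma cells. Cells with compound receive 40 pM IL-6 for 5 h. Values are normalised to AC90 stimulation and AC90 JAK-inhibitor controls.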

Results filed as inconclusive are left out. Values without a mark were called inactive. Activity calls are given as the source filed them. Unless noted, calls come from the whole dose curve; as a rule, active = well fitted curve in the direction sought with a large enough effect; inconclusive = small, poorly fitted or top-dose-only effect, or another doubt; inactive = no such curve, though single readings can be large; an effect the other way counts as inactive or inconclusive.

As for `CC(=O)[C@]12C[C@]3(C)CCCN(C(=O)N[C@@H]1c1ccccc1)C32` (some centres not stated), in assay [1], the outcome was inactive. Also, in assay [2], the Potency result was “inactive”.
Consider `CCOC(=O)[C@@]12C3[C@@H](CCN3C(=O)N[C@@H]1c1ccccc1)[C@@H]2C` (some centres not stated), for which the molecule was classed as inactive in assay [1]. The Potency result in assay [2] is “inactive”.
In the case of `CCC[C@]12CCN3C(=O)N[C@@H](c4ccccc4)[C@](C(=O)OCC)(C1)[C@H]32`, the molecule was called inactive in assay [1]. The Potency result in [2] was “inactive”.
With `CCN1C[C@]2(C)CC[C@H](O)[C@]34C1C(C[C@H]23)[C@@]12CC[C@H](CC14)[C@](O)(COC(=O)c1ccc(OC)c(OC)c1)[C@H]2O` (some centres not stated), the Potency result in assay [3], in assay [4], in [5], in assay [6], in assay [7] and in assay [8] was “inactive” throughout. Also, the call in assay [9] was inactive.
As to `CCOC(=O)[C@]12C[C@@H]3CCN(C(=O)N(C(C)=O)[C@@H]1c1ccccc1)[C@@H]32`, the outcome in assay [1] was inactive. For the same molecule, the Potency entry in assay [2] was “inactive”.
On to `COC(=O)[C@@]12Cc3ccccc3[C@H]1C[C@H](C)[C@@H](C)N2C(=O)C(F)(F)F`, for which the molecule was classed as inactive in assay [1].
For the molecule `CC(=O)[C@]12[C@H](c3ccccc3)[C@@H]3CCN(C(=O)N[C@H]1c1ccccc1)[C@@]32C`, the Potency result in assay [2] was “inactive”.
For `COC(=O)C1=C2CCO[C@@H]2[C@H]2[C@@H](C)[C@H](OC)c3ccccc3[C@H]12`, in [1], the molecule was classed as inactive. Also, in assay [2], the Potency entry was “inactive”.
Regarding `COC(=O)C1=C2CCO[C@H]2[C@@H]2[C@@H](C)[C@H](OC)c3ccccc3[C@@H]12`, the result in [1] was inactive. The Potency entry in assay [2] was “inactive”.
With `CC1=CC(=O)C2=C(C)C[C@H](O)[C@@H]3[C@H](OC(=O)[C@@H]3C)[C@@H]12`, the Potency result in [3], in assay [10], in assay [11], in [4], in assay [5] and in assay [8] was “inactive” throughout. For the same molecule, in [7], the Potency was 13.2 µM (active). Further, the call in assay [9] was inactive.
As for `CC(=O)[C@@]12C3[C@@H](CCN3C(=O)N[C@H]1c1ccccc1)[C@H]2c1ccccc1` (some centres not stated), in assay [2], the Potency result is “inactive”.
Still for that read-out and setting: as for `COC(=O)[C@@H]1[C@@H](c2ccccc2)[C@H]2C(=O)c3c(OC)cc(OC)cc3O[C@@]12c1ccc(OC)cc1`, the entry is “inactive”.
With `C=C(C)C(=O)CP(=O)(OCC)OCC`, the molecule was called inactive in assay [1]. The Potency result in assay [2] was “inactive”.
As to `COC(=O)[C@]12C[C@@H]3CCN(C(=O)N[C@@H]1c1ccccc1)[C@@]32C`, in assay [1], the molecule was classed as inactive. Also, in assay [2], the Potency result was “inactive”.
`COC(=O)C1c2c(n(C)c3ccccc23)[C@H]2[C@@H](C)[C@H](OC)c3ccccc3[C@@H]12` (some centres not stated): the molecule was classed as inactive in [1].
Consider `COC(=O)C1=NN=C(C(=O)OC)[C@@]2(C)c3ccccc3NC12` (some centres not stated), for which, in assay [1], the result was inactive. Further, the Potency entry in [2] is “inactive”.
Regarding `CCOC(=O)[C@]12C[C@]3(OC)CCN(C(=O)N[C@@H]1c1ccccc1)[C@@H]32`, the result in assay [1] was inactive. Also, the Potency entry in assay [2] was “inactive”.
For the molecule `C=C1[C@@H]2CCN3C(=O)N[C@@H](c4ccccc4)[C@@]1(C(=O)OCC)C23` (some centres not stated), the molecule was called inactive in [1]. Besides, the Potency result in [2] was “inactive”.
`CCOC(=O)[C@]12C[C@]3(C)CCCN(C(=O)N[C@@H]1c1ccccc1)[C@@H]32`: in assay [1], the call was inactive. For the same molecule, the Potency result in assay [2] is “inactive”.
With `C[C@@H]1CC[C@@H](c2ccoc2)N2C[C@@]3(CC[C@@H]12)CS[C@@]1(CC[C@H]2[C@H](C)CC[C@@H](c4ccoc4)N2[C@@H]1O)C3`, the Potency in assay [10] was 7.43 µM (active); in assay [11] it was 7.43 µM (active); in [4] it was 11.7 µM (active); in assay [6], 8.38 µM (active).
Turning to `CC=C1CN(C=O)[C@H]2C[C@@H]1[C@@H](C(=O)OC)[C@@]13CCOC21Nc1ccccc13` (some centres not stated), the Potency result in assay [3], in [12], in assay [10], in assay [11], in [4] and in [5] was “inactive” throughout. In addition, the Potency entry in assay [6] and in assay [8] was “inactive” throughout. In addition, the molecule was called inactive in assay [9].
In the case of `COC(=O)C12CC3=CCC4C(=O)N(c5ccccc5)C(=O)C4C3Cc3ccccc3[C@H]1CNC2=O` (some centres not stated), the Potency result in assay [2] was “inactive”.
On to `COC(=O)[C@@]1(C=C[C@@H](C)[C@H](OC)c2ccccc2Br)[C@@H]2Oc3ccccc3[C@@H]21`, for which the result in assay [1] was inactive. For the same molecule, the Potency result in [2] is “inactive”.
For `COC(=O)C1(C)C2CC(C)C(c3ccccc32)N1C(=O)C(F)(F)F` (configuration not stated), the molecule was called inactive in assay [1]. Besides, in [2], the Potency entry is “inactive”.
For `COC(=O)[C@@]1(C=C2c3ccccc3[C@@H](OC)[C@@H]2C)[C@@H]2Oc3ccccc3[C@@H]21`, the result in assay [1] was inactive. Besides, the Potency entry in assay [2] is “inactive”.
On to `CC[C@@H]1CN2CC[C@@]3(O)C(=Nc4cccc(OC)c43)[C@@H]2C[C@@H]1/C(=C\OC)C(=O)OC`, for which the Potency entry in assay [12], in assay [11], in assay [4], in [5], in [6] and in assay [7] was “inactive” in each case. Further, the Potency entry in [8] was “inactive”. In [9], the molecule was classed as inactive.
For `CCOC(=O)[C@@]12[C@@H]3[C@@H](CCN3C(=O)N[C@H]1c1ccccc1)C2(C)C`, the result in assay [1] was inactive. Further, the Potency result in assay [2] was “inactive”.
In the case of `CO[C@@H]1c2ccccc2[C@H]2C(C(=O)O)c3c(n(C)c4ccccc34)[C@H]2[C@H]1C` (some centres not stated), the molecule was called inactive in assay [1].
As for `c1ccc2c3c([nH]c2c1)CNCC3`, the result in assay [13] and in assay [9] was inactive. Moreover, in [3], the Potency was 26.6 µM (active). Further, the Potency result in assay [12], in assay [10], in [11], in assay [4], in [5] and in assay [7] was “inactive” each time. Also, in assay [8], the Potency entry was “inactive”.
Take `CC(=O)[C@]12C[C@@H]3CCCN(C(=O)N[C@@H]1c1ccccc1)[C@@H]32`: the result in assay [1] was inactive. Moreover, the Potency result in [2] was “inactive”.
